# Bioassay records deposited in PubChem BioAssay by Broad Institute.
# Sampled rows, rich in hits. Any-hit rate of the full collection: about 4.1%.
# PglD inh – inhibitors of Campylobacter jejuni PglD acetyltransferase; 360,000 tested, 0.098% active; inhibition, % at 12.5 µM; AID 602405; purified PglD enzyme, DTNB colorimetric CoA detection; in the data active = inhibition above about 16%, passing the limit was not always enough
# NSD2 inh – blocks human histone methyltransferase NSD2. O96028. NSD2 peptide methylation, AlphaScreen, 120 min. inhibition, % at 12.5 µM. 310,000 tested, 0.54% active. AID 743445; in the data active = inhibition above about 50%
# ALR inh – human ALR oxidase inhibition via reduced H2O2 | purified ALR, DTT oxidation, H2O2 HRP-luminol luminescence | inhibition, % (no concentration beside the values) | 290,000 tested, 3.8% active;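 active = mean replicate inhibition above about 79%, with every replicate also reaching it, limit read from the data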
# CASP6 VEID inh – inhibitors of human caspase-6. P55212. purified caspase-6, Z-VEID-R110 cleavage fluorescence. inhibition, % at 12.5 µM. 350,000 tested, 0.53% active. AID 686996;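 active = mean inhibition across replicates at least about 35%, with every replicate also reaching that limit, limit read from the data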;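 note: 0% = median of neutral control wells and 100% = no fluorescence left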
# HIV Env fusion – HIV envelope-mediated fusion inhibition; HeLa-JRFL Env/CEM21 cell fusion, luciferase; inhibition, % at 12.3 µM; 360,000 tested, 1.1% active; AID 651610;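 active = mean replicate inhibition score of at least 50 and every replicate individually at or above 50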;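 note: 0% = plate neutral controls and 100% = maraviroc near 300 nM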
# F508del corr – correctors of CFTR F508del function in bronchial epithelial cells. activity (quench increase), % at 7.58 µM. 350,000 tested, 0.36% active. CFBE cells, YFP halide quenching; stimulated with forskolin plus potentiator P3; % fluorescence drop versus neutral controls. AID 720511;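 active = mean added fluorescence quench of at least 8% versus neutral control, with both replicates also reaching 8%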;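 note: cells transiently co-express mutant CFTR-F508del with the halide-sensitive YFP; corrector assay measuring rescue of mutant channel to the surface after 24 h compound exposure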
# * marks the source's active call; other numbers are inactive results; ? = inconclusive; . = no result shown; [ ] = another dose, or the depositor's remark.
SMILES,PglD inh,NSD2 inh,ALR inh,CASP6 VEID inh,HIV Env fusion,F508del corr
O=C(c1cnccn1)N1CC(=O)N2[C@H](CO)[C@H](c3ccc(-c4cccc(F)c4)cc3)[C@H]2C1,.,.,.,0,.,1
COc1ccc(-c2nn(C)c(=O)c3ccccc23)cc1NC(=O)COc1ccc(C)cc1,0,2,-7,5,57*,.
C=CCn1c(SCc2c(C)noc2C)nc2ccccc2c1=O,0,-1,4,.,62*,.
CO[C@H]1CN(C)C(=O)c2ccc(NC(C)=O)cc2OC[C@@H](C)N(C(=O)c2ccccn2)C[C@H]1C,0,.,.,2,-17[16.7 µM],-2
O=C(O)c1cccc(N/N=C/c2cccc3ccccc23)c1,8,0,99*,8,?,-5
CCC1C(=O)N=C(SCC(=O)Nc2ccccc2)NC1=O (stereo not given),2,2,99*,.,.,.
CC(=O)NC(c1ccco1)c1cc(Cl)c2ccccc2c1O (stereo not given),4,.,88*,7,.,-1
C=CC1c2ccccc2/C=C(C(=O)OC)\C(C(=O)OC)=C/N1Cc1ccc(OC)cc1 (stereo not given),-5,.,.,-1,14[16.7 µM],-1
Cc1cc(C)c2nc(-c3ccccn3)cc(C(=O)NCc3ccco3)c2c1,-4,0,89*,.,.,.
COc1ccc(CNc2nc3ccccc3n2CCN2CCOCC2)cc1,-3,-3,94*,.,15,.
COc1ccc(C(=O)Nc2ccc(NC(=O)c3cccc(F)c3)cn2)cc1,4,-3,.,-2,-2,13*
CCCNC(=O)C[C@H]1CC[C@@H]2[C@H](COc3ccc(NC(=O)c4cccc(Cl)c4)cc3C(=O)N2C)O1,-1,.,.,-2,.,0
c1csc(C(c2nnnn2C2CCCCC2)N2CCCC3(CCCCC3)C2)c1 (stereo not given),-2,4,-4,.,115*,.
Fc1ccc(-c2nc3c4ccccc4ccn3c2Cc2ccsc2)cc1,3,.,.,31,57*,1
COc1cc2cccc(OC)c(=O)c2c(OC)c1OC,-3,.,-8,3,.,-2
CC(C)CC(=O)Nc1ccc(Oc2ccc(NC(=O)CC(C)C)cc2)cc1,3,.,-2,.,-51,.
CCCCN(C)C(=O)CS(=O)(=O)Cc1nc(-c2cccc(OC)c2)oc1C,-1,.,99*,1,6,1
COc1ccc(C(=O)C2CCN(C(=O)c3ccc(C)cc3)CC2)cc1,0,-2,0,.,86*,.
COc1ccc(-c2ccc([C@@H]3[C@@H](CO)N4C(=O)CN(Cc5ccccc5)C[C@H]34)cc2)cc1,.,.,.,3,.,2
COc1ccc(CNC(=O)c2cc3c(c(-c4cccc(-c5ccc(C#N)cc5)c4)n2)[C@@H](CCO)N([S@](=O)C(C)(C)C)C3)cc1,0,.,.,-4,8[16.7 µM],12*
CCCc1nc(SCC(=O)Nc2nc3c(s2)CCCC3)c2ccccc2n1,6,1,99*,-2,.,-2
C[C@H]1CN([C@@H](C)CO)C(=O)c2cc(NC(=O)Cc3cn(C)c4ccccc34)ccc2O[C@H]1CN(C)Cc1ccc(C(F)(F)F)cc1,0,.,.,0,3[16.7 µM],2
C[C@@H]1CCCCO[C@H](CN(C)Cc2ccc(C(F)(F)F)cc2)[C@H](C)CN([C@@H](C)CO)C(=O)c2cc(NC(=O)Nc3ccc(F)cc3)ccc2O1,-6,.,.,-1,44[16.7 µM],-3
Cc1noc(C)c1S(=O)(=O)Nc1ccc2c(c1)C(=O)N([C@@H](C)CO)C[C@H](C)[C@H](CN(C)S(=O)(=O)c1ccccc1)OCCCC[C@@H](C)O2,0,.,.,-1,-34[16.7 µM],-4
Cc1ccc(C2c3[nH]c4ccccc4c3C[C@H]3C(=O)N(c4ccccc4C(=O)N4CCC(C(=O)O)CC4)C(=O)N23)cc1 (stereo not given in full),1,.,16,4,.,0
SMILES,PglD inh,NSD2 inh,ALR inh,CASP6 VEID inh,HIV Env fusion,F508del corr
CC(C)NC(=O)CN(C(=O)CCC(=O)Nc1nccs1)c1ccc2c(c1)OCO2,-3,-5,-24,2,-11,0
CC(C)[C@@H](CO)NC(=O)[C@H]1[C@@H](c2ccccc2)N(c2ccccc2)O[C@@H]1C,.,.,.,0,9[16.7 µM],1
COC1=C(C)C(O)=C(C(=O)/C=C/c2ccccc2)C(=O)C1(C)C,3,.,97*,.,-86,2
Cc1cc(/C=C(/C#N)C(=O)O)c(C)n1-c1cccc2ccccc12,8,16,96*,13,-10,-2
O=CNc1cc(-c2ccc(C(=O)NC3CC3)cc2)cn2c(-c3ccccc3)cnc12,1,1,.,7,-14,14*
O=C1CC2(CCCC2)CC(=O)N1c1ccccc1,-2,1,-4,1,-15,.
